Assay outcomes as filed in PubChem.
Shown is part of a subset that was picked to be rich in hits.
AMA1-RON2 inh = disrupts binding of P. falciparum AMA1 to RON2. AlphaScreen AMA1-biotinylated RON2 peptide binding. Potency, µM (highest dose often 58.2 µM), inactives show at the top dose activity change, negative = inhibition, actives largely listed as inhibitors. hit rate 0.2% among 360,000; active means well fitted inhibition curve with a large enough effect; inconclusive means small, poorly fitted or top-dose-only effect; inactive means no such curve, though single readings can be large or run the other way;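 further: potency means the concentration at half of the fitted maximal effect; 0% = vehicle wells and -100% = peptide control; nearly all actives have a fitted effect of over 45% in size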
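AMA1 (3D7) with his tag at 25 nM final met compounds first, then biotinylated RON2 peptide at 25 nM; detection used donor plus acceptor beads, 10 µg/mL apiece, read by AlphaScreen after 30 min at room temperature.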
Marburg entry inh = Marburg virus entry inhibition | Marburg virus pseudotyped entry inhibition, cell reporter | hit rate 1.8% among 300,000 | Potency, µM (titrated, usually from 37.8 µM), for inactives: at the top dose activity change, negative = inhibition, actives largely listed as inhibitors; calls by dose curve; tested in HEK293 cells; further: potency means the concentration at half of the fitted maximal effect; on the % scale 0 is the no-effect control and ±100 the full control effect
LASV entry inh = blocks Lassa virus binding to or entry into cells | hit rate 1.2% among 300,000 | AID 540256 | Lassa virus pseudotype entry inhibition, cell reporter | Potency, µM (top dose mostly 37.9 µM), for the others: at the highest dose activity change, negative = inhibition, hits mostly inhibitors; calls by dose curve; tested in HEK293 cells; further: potency means the concentration at half of the fitted maximal effect; on the % scale 0 is the no-effect control and ±100 the full control effect; nearly all actives have a fitted effect of over 50% in size
CHX counter = counter-screen hit for Shiga toxin inhibitors, cycloheximide. cell reporter, cycloheximide protein synthesis inhibition counterscreen. AID 2314. max response, %. hit rate 12% among 300,000; in the data active means max response mostly above about 13%, no sharp cut-off; inactive means mostly below about 14%; further: read at 38.3 µM for the half of the compounds with a filed dose; 0% is about no effect
Shiga toxin inh = inhibitors of Shiga toxin in Vero cells; Vero cells, Shiga toxin protein synthesis inhibition reporter; inhibition, % at 38.7 µM; hit rate 9.2% among 290,000; in the data active means inhibition mostly above about 28%, no sharp cut-off; inactive means mostly below about 43%; further: 0% is about no effect
* = called active by the depositor; ? = inconclusive; / = no result shown; + = active, no number; [ ] = another dose, or the depositor's remark.

SMILES	AMA1-RON2 inh	Marburg entry inh	LASV entry inh	CHX counter	Shiga toxin inh
CC(C)NC(=O)CCCOc1ccc(Cl)cc1Cl	-1.5%	-3.6%	4.7%	34.0*	33.9
CC(C)C[C@H]1COC(c2ccc(Br)cc2)=N1	/	/	/	39.4*	+
Cc1cccc(-c2nnc(SCC(=O)NC3CCCC3)o2)c1	3.9%	?	10.0%[46.1 µM]	-3.3	25.9
CCOC(=O)CCc1ccc(NC(=O)/C=C/c2ccc([N+](=O)[O-])o2)cc1	-9.4%	?	7.08µM*	/	/
COc1cc(SC)ccc1C(=O)OCC(=O)NCCC1=CCCCC1	1.5%	16.1%	?	/	/
COC(=O)c1cccc(-n2c(CCC(=O)O)ccc2-c2cccs2)c1	-11.1%	/	2.5%[46.1 µM]	19.4*	49.3*
Cc1ccc(CSc2nnc(SCC(=O)N/N=C/C=C/c3ccccc3[N+](=O)[O-])s2)cc1	43.6%	?	?	21.4*	48.5*
CCn1nc(-c2cccs2)nc2c(=O)n(C)c(=O)nc1-2	0.0%	0.891µM*	?	26.0*	25.6*
COc1ccc(S(=O)(=O)N2CCC(N3CCN(Cc4ccc(F)cc4)C(=O)C3=O)CC2)cc1	/	/	-0.9%[46.1 µM]	/	/
Cc1ccc(NCSc2ccc(Cl)cc2)cc1	-23.8%	8.8%[46.1 µM]	20.5%[46.1 µM]	/	/
CCC(C(=O)OCC(=O)Nc1ccc(Cl)c(S(=O)(=O)N(C)C)c1)c1ccccc1 (stereo not given)	4.4%[2.32 µM]	11.2µM*	?	1.1	-17.4
O=C1[C@@H]2C=CC=CC2=NC(=S)N1CCN1CCC(=C(c2ccc(F)cc2)c2ccc(F)cc2)CC1	/	12.9%	/	/	/
O=C1Nc2ccccc2N=C(c2ccccc2)c2ccccc21	-15.1%	?	?	19.9*	17.3
O=C(Cc1ccc(Cl)cc1Cl)OCC(=O)N1CCCCC1	-5.5%	15.6%[46.1 µM]	?	21.6*	42.0
CC(C)c1ccc(/C=N/n2cnnc2)cc1	4.1%	6.0%[46.1 µM]	10.8%[46.1 µM]	8.4	9.6
CCOC(=O)c1c(NC(=O)c2cccs2)sc(C)c1CC	29.5%	?	-17.0%	3.9	12.2
Cc1nn(-c2ccccc2)c(Cl)c1C(=O)NNC(=O)c1ccccc1O	78.9%	/	/	/	/
Oc1ccc(/C=N/N=C/c2ccc(O)cc2)cc1	-4.4%	?	19.0%[46.1 µM]	50.0*	115.1*
O=C(Nc1sc2c(c1C(=O)NCC1CCCO1)CCC2)c1cc(=O)c2cc(Cl)ccc2o1 (stereo not given)	/	-14.2%[46.1 µM]	19.6%[46.1 µM]	/	/
COc1ccc(C(=O)N=c2sc3c(C)ccc(OC)c3n2C)cc1OC	6.6%	/	/	12.0	26.7
Cc1cc(C(=O)N/N=C/c2cccnc2)c2ccccc2n1	5.2%	?	-6.5%	-5.5	-7.1
O=C(NC1CCN(Cc2ccccc2)CC1)c1ccc(S(=O)(=O)NCc2ccco2)cc1	-7.7%	3.55µM*	-24.1%[46.1 µM]	-1.8	-2.2
Cc1c(C=O)c2cc(OCc3ccccc3)ccc2n1C	-1.2%	?	14.6%[46.1 µM]	38.6*	70.2*
COc1ccc(NC(=O)c2cc3c(s2)CCC(C)C3)cc1S(=O)(=O)N1CCOCC1 (stereo not given)	-7.3%	?	23.1µM*	10.2	11.0
CCN(c1ccccc1)S(=O)(=O)c1ccc(C(=O)NC2CCCCC2)cc1	-1.5%	/	/	/	/
SMILES	AMA1-RON2 inh	Marburg entry inh	LASV entry inh	CHX counter	Shiga toxin inh
O=C(O)COc1ccc(C(=O)Cc2ccc3c(c2)OCCCO3)c(O)c1	12.9%	-0.9%	?	-1.4	10.6
Cc1ccccc1/C=N/N=C1/NC(=O)CCS1	14.1%	6.9%[46.1 µM]	-32.2%	39.8*	92.3*
O=c1oc2c3c4c(cc2s1)CCCN4CCC3	14.1µM*	0.5%	1.9%	-2.7	-15.4
CCOc1ccccc1OCCCC(=O)ON=C(N)c1ccccc1	13.5%	/	/	/	/
COc1ccc(OC)c(NC(=O)c2ccc(-c3csc(C)n3)cc2)c1	-27.1%	0.2%	-10.2%	16.2*	/
CC12CCC(C(=O)NCc3ccco3)(OC1=O)C2(C)C (stereo not given)	2.9%	9.4%	?	2.1	-19.4
Oc1ccc(-c2cc(-c3ccc(O)cc3)nc(-c3ccccc3)n2)cc1	5.8%	?	-16.5%[46.1 µM]	-4.4	-8.5
O=c1sc(Nc2ccccc2)nc2ccsc12	13.0%	?	?	80.1*	91.5*
Cc1ccc(C(=O)Nc2nc(C(C)(C)C)cs2)s1	0.2%	?	?	56.5*	157.8*
CCCc1nn(C)c(C(=O)Nc2cccc(C)c2)c1Cl	-0.2%	1.8%	?	58.5*	55.0*
O=C(Nc1cccc(S(=O)(=O)N2CCCCCC2)c1)C1CCN(C(=O)c2ccc(F)cc2)CC1	5.1%	?	-19.4%[46.1 µM]	/	/
O=C(CN1C(=O)C2C3C=CC(C3)C2C1=O)NCCC1=CCCCC1 (stereo not given)	-1.5%	43.7%	3.4%	22.2*	31.7
Fc1ccc(-c2nn(-c3ccc(Cl)cc3)c3c2cnc2ccc(F)cc23)cc1	/	/	2.5%[46.1 µM]	/	/
CCOC(=O)CNC(=O)c1cnn2cccnc12	16.6%	14.3%[46.1 µM]	0.6%	41.7*	50.8
CC1CC1C(=O)OCc1cc(=O)n2cc(Br)ccc2n1 (stereo not given)	34.1%	-0.5%	?	28.6*	117.4
O=C(NNC1=Nc2ccccc2SC1)c1ccccc1F	35.3%	?	?	39.3*	71.9*
Cc1cccc(S(=O)(=O)NC(=O)C2(C)CCN2C(=O)CC2CCCCC2)c1 (stereo not given)	7.5%	/	/	/	/
O=C(Nc1nc2ccsc2c(=O)s1)c1ccco1	-11.3%	?	?	27.4*	97.2*
CCN(CC)c1ccc(C=N/C(C#N)=C(\N)C#N)cc1	32.2%	29.7%	23.7%	27.7*	54.1*
O=C(CSc1cccc[n+]1[O-])N1CCCc2ccccc21	-14.8%	22.5%[46.1 µM]	-1.3%	22.7*	15.3
CCN(CC)S(=O)(=O)c1ccc2nc(NC(=O)c3cccs3)sc2c1	17.6%	9.4%[46.1 µM]	18.3%	48.0*	64.8*
COc1ccc(OC)c(C(C)NC(=O)Cn2c(=O)cc(C)c3c(C)nn(-c4ccc(C)cc4)c32)c1 (stereo not given)	/	/	-0.2%[46.1 µM]	/	/
CC(Sc1nnc(N)s1)C(=O)NNC(=O)c1cccc(Cl)c1 (stereo not given)	63.1%	5.6%	0.1%	/	/
O=c1[nH]c(CN2CCN(Cc3ccc4c(c3)OCO4)CC2)nc2ccccc12	14.1%	-15.9%	16.4%	8.6*	-10.4
CCOC(=O)c1oc2ccc(Cl)cc2c1NC(C)=O	0.0%	/	/	-4.8	-16.6
SMILES	AMA1-RON2 inh	Marburg entry inh	LASV entry inh	CHX counter	Shiga toxin inh
Nc1nnnn1/N=C/c1ccc(N2CCCCC2)c([N+](=O)[O-])c1	-4.9%	?	27.1%	37.6*	62.7*
Cc1ccc(-c2noc(CN3C(C)CCCC3C)n2)cc1 (stereo not given)	-1.5%	/	/	22.4*	-0.5
Cc1nnc(SCC(=O)N2CCc3ccccc32)s1	8.5%	7.3%	0.1%	19.6*	+
CCN1CC(CN(C)Cc2nc(-c3ccc(OC)c4ccccc34)oc2C)CC1=O (stereo not given)	4.5%	?	13.6%[46.1 µM]	-3.1	-3.7
CC1CCN(C(=O)CCC(=O)Nc2ccc([N+](=O)[O-])cc2)CC1	-7.2%	/	/	/	/
O=C(c1ccccc1)c1ccc[nH]1	3.6%	-3.3%[46.1 µM]	1.6%[46.1 µM]	/	/
Cc1ccc(C)c(NCCCCCCCC(=O)O)c1	-2.7%	/	/	/	/
